# tim10-1 inh: growth inhibitors of tim10-1 mutant yeast, primary screen, luminescence, uHTS; S. cerevisiae tim10-1 ts strain growth, BacTiter-Glo, 24 h; inhibition, % at 20 µM; hit rate 2.2% among 330,000; AID 463190, 2010;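 active = inhibition of at least 40%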;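 also: mutant grown at 25 °C; 0% = DMSO wells with yeast and 100% = wells holding no yeast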
# tim23-1 inh: growth inhibitors of tim23-1 mutant yeast, primary screen, luminescence, uHTS; S. cerevisiae tim23-1 growth, BacTiter-Glo luminescence, 24 h; inhibition, % at 20 µM; hit rate 1.3% among 330,000;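 active = growth inhibition of the mutant yeast at or above 50%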;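 also: temperature-sensitive mutant grown at 25 °C; plate controls were DMSO-treated mutant yeast for no effect and medium wells lacking yeast for full effect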
# MPTP block: mitochondrial permeability transition pore inhibitors, primary screen, biochemical, isolated mouse mitochondria, absorbance; Ca2+ swelling absorbance, 30 min; inhibition, % at 10 µM; hit rate 1.4% among 360,000;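 active = inhibition of 50% or more, scaled per plate between neutral and stimulator controls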;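 also: 0% = DMSO wells given calcium and 100% = 1 mM EGTA wells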
# TIM10 inh: growth inhibitors of isogenic TIM10 control yeast, primary screen, counter-screen for tim10-1 yeast inhibitor project, luminescence, uHTS; S. cerevisiae TIM10 strain growth, BacTiter-Glo luminescence, 24 h; inhibition, % at 10 µM; hit rate 1.4% among 330,000;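 active = inhibition of 40% or more at the single tested concentration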;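 also: wild-type TIM10 isogenic control strain grown at permissive 25 °C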
# Mdm2-MdmX inh: inhibitors of human Mdm2-MdmX association, primary screen, cell-based, luminescence, split luciferase, SaOS-2, uHTS; Protein Mdm4 (Homo sapiens) + E3 ubiquitin-protein ligase Mdm2 (Homo sapiens), …; SaOS-2 split-luciferase Mdm2/MdmX complementation; inhibition, % at 8 µM; hit rate 3% among 330,000;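 active = inhibition of at least 50% at 8 µM in the primary screen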
# Target sequence (O15151 whole entry, looked up): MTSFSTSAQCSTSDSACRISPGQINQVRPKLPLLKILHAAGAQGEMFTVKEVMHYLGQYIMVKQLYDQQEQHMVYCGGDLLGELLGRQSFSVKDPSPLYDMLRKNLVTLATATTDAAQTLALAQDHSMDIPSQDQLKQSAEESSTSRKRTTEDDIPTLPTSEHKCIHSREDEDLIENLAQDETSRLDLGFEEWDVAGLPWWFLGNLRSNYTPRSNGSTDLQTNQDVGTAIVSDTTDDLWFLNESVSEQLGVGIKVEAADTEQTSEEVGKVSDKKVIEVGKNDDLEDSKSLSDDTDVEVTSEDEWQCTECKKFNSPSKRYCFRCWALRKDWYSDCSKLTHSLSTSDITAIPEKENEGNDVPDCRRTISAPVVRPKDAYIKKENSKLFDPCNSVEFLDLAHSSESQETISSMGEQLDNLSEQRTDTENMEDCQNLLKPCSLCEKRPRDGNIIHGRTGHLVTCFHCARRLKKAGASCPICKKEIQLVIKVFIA
# Target sequence (Q00987 whole entry, looked up): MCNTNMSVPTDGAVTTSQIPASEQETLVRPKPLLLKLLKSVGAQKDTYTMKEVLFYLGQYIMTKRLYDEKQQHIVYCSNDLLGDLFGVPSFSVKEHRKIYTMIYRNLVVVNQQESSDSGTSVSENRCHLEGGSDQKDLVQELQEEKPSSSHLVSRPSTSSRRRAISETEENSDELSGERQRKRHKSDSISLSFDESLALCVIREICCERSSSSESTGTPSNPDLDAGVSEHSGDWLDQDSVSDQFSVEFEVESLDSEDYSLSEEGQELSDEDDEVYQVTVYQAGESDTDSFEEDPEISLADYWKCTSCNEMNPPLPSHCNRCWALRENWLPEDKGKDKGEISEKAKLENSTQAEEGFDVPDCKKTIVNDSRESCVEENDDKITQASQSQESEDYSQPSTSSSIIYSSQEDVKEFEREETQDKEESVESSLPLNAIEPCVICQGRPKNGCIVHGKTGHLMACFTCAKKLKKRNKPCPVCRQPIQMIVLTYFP
# tim10-1 confirm: growth inhibitors of tim10-1 mutant yeast, confirmation, single concentration, luminescence, S. cerevisiae. shares compounds with tim10-1 inh. S. cerevisiae tim10-1 ts strain growth, BacTiter-Glo, 24 h. inhibition, % at 20 µM. hit rate 56% among 7,400. AID 463213, 2010;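 active = inhibition of yeast growth at or above a set limit in either of two repeat tests at 20 µM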;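 also: tim10-1 mutant grown at permissive 25 °C to find synthetic lethal compounds; 0% = DMSO yeast wells and 100% = medium wells without yeast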
# TIM10 conf: growth inhibitors of wild-type TIM10 yeast, confirmation, counter-screen for tim10-1 synthetic lethality project, single concentration, luminescence, S. cerevisiae. shares compounds with TIM10 inh. S. cerevisiae tim10 strain growth, BacTiter-Glo luminescence, 24 h. inhibition, % at 10 µM. hit rate 63% among 4,600;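 active = inhibition of yeast growth at or above a set limit in either of two replicates at 10 µM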;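 also: this counterscreen used the strain with wild-type TIM10; 0% = yeast with DMSO and 100% = medium wells lacking yeast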
# tim23-1 confirm: tim23-1 mutant yeast growth inhibitors, confirmation, luminescence, single concentration. AID 463218, 2010. S. cerevisiae tim23-1 growth, BacTiter-Glo luminescence, 24 h. inhibition, % at 20 µM. hit rate 83% among 4,400. shares compounds with tim23-1 inh;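 active = inhibition above about 39% in either of two replicate wells at 20 µM, limit read from the data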;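 also: temperature-sensitive tim23-1 mutant grown at 25 °C; 0% = DMSO wells with yeast and 100% = medium wells without yeast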
# * = called active by the depositor; . = not tested or not shown. Shown are actives, neighbours in structure and some others; about 6.3% of the full set was active somewhere.
SMILES,tim10-1 inh,tim23-1 inh,MPTP block,TIM10 inh,Mdm2-MdmX inh,tim10-1 confirm,TIM10 conf,tim23-1 confirm
COc1ccccc1CC(=O)Nc1ccc(NC(=O)c2cccs2)cc1,-15,6,-2,3,16,.,.,.
Cc1cc(OCC(=O)O/N=C(\N)c2ccccc2)cc(C)c1Cl,64*,73*,2,36,-12,49*,.,80*
Cc1ccccc1-c1cc(C(=O)Nc2sc(C)c(C)c2C(N)=O)c2ccccc2n1,42*,54*,-2,31,30,31*,.,42*
COc1ccc(S(=O)(=O)Nc2cccc(S(=O)(=O)N3CCCCC3)c2)cc1,9,28,-1,-4,-8,.,.,.
Cc1cnc(CNc2nc3cc(-c4ccccc4C)sc3c(=O)n2C)cn1,.,.,0,.,.,.,.,.
CC(C)NC(=O)/C(C#N)=C/c1cccc(NC(=O)c2ccccc2Cl)c1,70*,78*,1,63*,24,67*,1,67*
CCNC(=S)N/N=C/c1ccc(-c2ccccc2)o1,44*,53*,-1,28,-2,33*,.,36
CCOC(=O)C1=CCN(S(=O)(=O)c2ccccc2Cl)C1c1cccc(F)c1 (stereo unspecified),.,.,-2,.,.,.,.,.
Cc1ccc(S(=O)(=O)n2ccc3c(OCCOCCSCC(NC(=O)OC(C)(C)C)C(=O)O)cccc32)cc1 (stereo unspecified),7,14,1,-11,12,.,.,.
COc1ccc(NC(=O)CCC(=O)N/N=C/c2ccc([N+](=O)[O-])s2)cc1,50*,62*,-13,83*,32,39*,25,62*
O=C(NNC(=S)Nc1cccc(C(F)(F)F)c1)c1ccccc1Cl,32,21,35,19,16,.,.,.
COc1cc(F)ccc1-c1csc(C(NC(C)=O)c2cccc(F)c2)n1 (stereo unspecified),.,.,2,.,.,.,.,.
O=C(COC(=O)c1ccc([N+](=O)[O-])s1)c1ccc[nH]1,63*,64*,0,79*,13,71*,84*,58*
O=C1CCCCC1C(Nc1ccc(Br)cc1)c1ccccc1 (stereo unspecified),41*,53*,1,29,-28,32*,.,48*
C=CCc1cccc(/C=N/NC(=O)c2ccccc2Br)c1O,44*,62*,34,64*,38,19,58*,61*
O=Cc1ccc(OCc2cccc(C(F)(F)F)c2)cc1O,45*,57*,4,14,17,48*,.,42*
Cc1cccnc1Nc1nc(-c2ccc(O)cc2)cs1,57*,75*,0,31,-171,17,.,57*
S=C(NCc1ccco1)N1CCN(Cc2ccc(Cl)cc2Cl)CC1,51*,70*,-7,48*,2,54*,43*,62*
Cc1cc(NC(=O)OC2CCCCC2)ccc1[N+](=O)[O-],49*,53*,0,34,-104,25,.,55*
CN(Cc1ccc(Cl)cc1)C(=O)c1[nH]c(C(F)(F)F)nc1-c1ccccc1,.,.,2,.,.,.,.,.
COc1ccccc1-c1cccc([C@@H]2C[C@H]3[C@H](CON3C)CN2C(C)=O)c1,.,.,0,.,.,.,.,.
Cc1ccc(S(=O)(=O)NC(C)C(=O)Nc2cccc([N+](=O)[O-])c2)cc1 (stereo unspecified),7,24,0,14,-54,.,.,.
O=S(=O)(c1ccc2nc(N3CCN(c4ccccc4F)CC3)ccc2c1)N1CCCCC1,-7,0,0,7,15,.,.,.
CCn1c(O)c(/C=C2\C=NN=C2c2ccccc2)sc1=S,51*,50*,18,33,49,32*,.,54*
COc1cccc(C2CC(=O)Nc3cc4c(cc32)OCCO4)c1OC(C)C (stereo unspecified),21,12,-1,-3,23,.,.,.
C/C(=N/Nc1nc(-c2ccccc2)cc(-c2ccc(F)cc2)n1)c1cccc(N)c1,46*,55*,0,52*,42,44*,0,53*

# Bioassay records deposited in PubChem by Sanford-Burnham Center for Chemical Genomics.
